Laboratory results: PubChem BioAssay (NCATS)
Results filed as inconclusive are left out. A call without a number means that no potency is given here. Active and inactive are the calls of the source. Calls come from the whole dose curve; as a rule, active = well fitted inhibition curve with a large enough effect; inconclusive = small, poorly fitted or top-dose-only effect; inactive = flat fitted curve, though single readings scatter. *1 amine or outer side, *2 acyl side, *3 side chain or, on linkers, in order; H or OH if unused. Where a SMILES comes first, the peptide text is derived from it. Bridges are numbered along the chain shown (N, C = ends). [ ]: non-standard residue; d: D form. The star is where a group is joined. pTerphenylCO(4''-OnC5H11) = CCCCCOc1ccc(-c2ccc(-c3ccc(C(=O)*)cc3)cc2)cc1; Orn(4R-OH,5R-OH) = O=C([C@H](C[C@@H](O)[C@@H](O)N[*:3])N[*:1])[*:2]; hTyr(3S-OH,4S-OH) = N[C@H](C(=O)O)[C@H](O)[C@@H](O)c1ccc(O)cc1; Pro(3S-OH,4S-Me) = C[C@H]1CN[C@H](C(=O)O)[C@H]1O; Hyp = O=C(O)[C@@H]1C[C@@H](O)CN1

molecular target: Calcium and integrin-binding protein 1 (Homo sapiens) (UniProt Q99828); assay: Primary qHTS for Identification of Calcium Integrin Binding Protein 1 (CIB1) Competitor (AID 1508620); conditions: CIB1-GST / FITC-alphaIIb peptide fluorescence polarization; series mostly up to 114 µM; note: top concentration of the series differs between compounds
Sequence (Q99828 whole entry, looked up): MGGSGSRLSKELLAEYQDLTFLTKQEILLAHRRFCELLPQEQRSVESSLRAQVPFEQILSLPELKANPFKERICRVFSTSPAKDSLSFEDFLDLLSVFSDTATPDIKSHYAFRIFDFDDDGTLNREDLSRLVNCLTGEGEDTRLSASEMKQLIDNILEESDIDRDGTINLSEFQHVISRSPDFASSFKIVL
How it was run: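 Fluorescence polarization competition: GST-tagged CIB1 (1 uM final) preincubated with compound 15 min at room temperature, then FITC-labelled alphaIIb peptide (100 nM final) added. After 15 min at room temperature, polarization read at Ex 480/Em 540.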

**Q.** Which Potency does the source give for `CCCCCOc1ccc(-c2ccc(-c3ccc(C(=O)N[C@H]4C[C@@H](O)[C@@H](O)NC(=O)[C@@H]5[C@@H](O)[C@@H](C)CN5C(=O)[C@H]([C@@H](C)O)NC(=O)[C@H]([C@H](O)[C@@H](O)c5ccc(O)cc5)NC(=O)[C@@H]5C[C@@H](O)CN5C(=O)[C@H]([C@@H](C)O)NC4=O)cc3)cc2)cc1` ({pTerphenylCO(4''-OnC5H11)}-[Orn(4R-OH,5R-OH)]T[Hyp][hTyr(3S-OH,4S-OH)]T[Pro(3S-OH,4S-Me)]; lactam 1-C) here?
**A.** inactive

**Q.** For `CC1=CC2/C=C(\C)CCC3OC(C)(C)OC3CCC(=O)C23C(=O)NC(CC(C)C)C3C1C` (stereo not drawn), which Potency is on record?
**A.** inactive

**Q.** Which Potency does the source give for `COc1c(C(O)CC(C)C)ccc2c1C(=O)OCc1cc(C)cc(O)c1O2` (stereo not drawn) here?
**A.** inactive
